# Where a chain is given by its changes, count along the chain named. Over roughly 16,000 sequences, “ka relative to ugcaugu” has its median near 0.0091; the highest 2% begin near 0.032. The sample holds the highest values, similar sequences and a random draw of the others, so the mix is not that of the screen.
# T1: RBFOX1 RRM (Homo sapiens, UniProt Q9NWB1 109-208)
# T1 sequence: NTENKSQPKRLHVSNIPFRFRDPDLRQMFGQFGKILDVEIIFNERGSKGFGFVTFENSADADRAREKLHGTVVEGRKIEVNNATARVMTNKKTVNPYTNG
# B1: UCAGACC (DNA:RNA)
# RNA: GGGAGACCGGAAUUCAGAUUGUCCUCAGACCUUAAAUCCCGUCGUAGCCACCA
# DNA 1: CAATCTGAATTCCGGTCTCCC
# DNA 2: TGGTGGCTACGACGGGATT
# B2: UGAGCUA (DNA:RNA)
# RNA: B1 RNA with C26G, A29C, C30U, C31A
# DNA 1: CAATCTGAATTCCGGTCTCCC
# DNA 2: TGGTGGCTACGACGGGATT
# B3: UAGAGGG (DNA:RNA)
# RNA: B1 RNA with C26A, A27G, G28A, A29G, C30G, C31G
# DNA 1: CAATCTGAATTCCGGTCTCCC
# DNA 2: TGGTGGCTACGACGGGATT
# B4: AACACAA (DNA:RNA)
# RNA: GGGAGACCGGAAUUCAGAUUGUCCAACACAAUUAAAUCCCGUCGUAGCCACCA
# DNA 1: CAATCTGAATTCCGGTCTCCC
# DNA 2: TGGTGGCTACGACGGGATT
# B5: GAGAUCC (DNA:RNA)
# RNA: B4 RNA with A25G, C27G, C29U, A30C, A31C
# DNA 1: CAATCTGAATTCCGGTCTCCC
# DNA 2: TGGTGGCTACGACGGGATT
# B6: UCUGUUC (DNA:RNA)
# RNA: B1 RNA with A27U, A29U, C30U
# DNA 1: CAATCTGAATTCCGGTCTCCC
# DNA 2: TGGTGGCTACGACGGGATT
# B7: GAGGGGG (DNA:RNA)
# RNA: B4 RNA with A25G, C27G, A28G, C29G, A30G, A31G
# DNA 1: CAATCTGAATTCCGGTCTCCC
# DNA 2: TGGTGGCTACGACGGGATT
# B8: UGGCGUA (DNA:RNA)
# RNA: B4 RNA with A25U, A26G, C27G, A28C, C29G, A30U
# DNA 1: CAATCTGAATTCCGGTCTCCC
# DNA 2: TGGTGGCTACGACGGGATT
# B9: UGGCUGG (DNA:RNA)
# RNA: B1 RNA with C26G, A27G, G28C, A29U, C30G, C31G
# DNA 1: CAATCTGAATTCCGGTCTCCC
# DNA 2: TGGTGGCTACGACGGGATT
# B10: UGGCUUC (DNA:RNA)
# RNA: B1 RNA with C26G, A27G, G28C, A29U, C30U
# DNA 1: CAATCTGAATTCCGGTCTCCC
# DNA 2: TGGTGGCTACGACGGGATT
# B11: UGGCGUC (DNA:RNA)
# RNA: B1 RNA with C26G, A27G, G28C, A29G, C30U
# DNA 1: CAATCTGAATTCCGGTCTCCC
# DNA 2: TGGTGGCTACGACGGGATT
# B12: GGCUGGU (DNA:RNA)
# RNA: B4 RNA with A25G, A26G, A28U, C29G, A30G, A31U
# DNA 1: CAATCTGAATTCCGGTCTCCC
# DNA 2: TGGTGGCTACGACGGGATT
# B13: UUGCUGG (DNA:RNA)
# RNA: B1 RNA with C26U, A27G, G28C, A29U, C30G, C31G
# DNA 1: CAATCTGAATTCCGGTCTCCC
# DNA 2: TGGTGGCTACGACGGGATT
# B14: CGGCUGG (DNA:RNA)
# RNA: GGGAGACCGGAAUUCAGAUUGUCCCGGCUGGUUAAAUCCCGUCGUAGCCACCA
# DNA 1: CAATCTGAATTCCGGTCTCCC
# DNA 2: TGGTGGCTACGACGGGATT
# B15: UGGCGUG (DNA:RNA)
# RNA: B14 RNA with C25U, U29G, G30U
# DNA 1: CAATCTGAATTCCGGTCTCCC
# DNA 2: TGGTGGCTACGACGGGATT
# B16: GUGCUGG (DNA:RNA)
# RNA: B14 RNA with C25G, G26U
# DNA 1: CAATCTGAATTCCGGTCTCCC
# DNA 2: TGGTGGCTACGACGGGATT
# B17: UGGCUUG (DNA:RNA)
# RNA: B14 RNA with C25U, G30U
# DNA 1: CAATCTGAATTCCGGTCTCCC
# DNA 2: TGGTGGCTACGACGGGATT
# B18: GCUGGUU (DNA:RNA)
# RNA: B1 RNA with U25G, A27U, A29G, C30U, C31U
# DNA 1: CAATCTGAATTCCGGTCTCCC
# DNA 2: TGGTGGCTACGACGGGATT
# B19: UCCUGGC (DNA:RNA)
# RNA: B1 RNA with A27C, G28U, A29G, C30G
# DNA 1: CAATCTGAATTCCGGTCTCCC
# DNA 2: TGGTGGCTACGACGGGATT
# B20: GCUAGGA (DNA:RNA)
# RNA: B4 RNA with A25G, A26C, C27U, C29G, A30G
# DNA 1: CAATCTGAATTCCGGTCTCCC
# DNA 2: TGGTGGCTACGACGGGATT
# Biological target: T1, RBFOX1 RRM
# Test: EMSA; HiTS-Eq, 1 nM pool, 10 min; buffer printed only for the single-RNA assays: 10 mM Tris pH 7.5, 150 mM NaCl, 3.4 mM EDTA, 0.001% NP-40, 30 C
# Conditions: tags: His6 N-terminal (pET28a); label: 5' 32P
# Outline: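 Relative association constants, normalised to the cognate motif, were derived by comparing read counts of each RNA species with those of the control reaction. The RNA sequenced was the free fraction, separated by 8% native PAGE after a 10 min equilibration in 50 µL of 1 nM 5′-radiolabelled RNA (7 randomized nucleotides) with increasing concentrations of purified wild-type or mutant RbFox RRM.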
row,Binder,binding signal
1,B1,0.00454 KA relative to UGCAUGU
2,B2,0.015 KA relative to UGCAUGU
3,B3,0.00669 KA relative to UGCAUGU
4,B4,0.00155 KA relative to UGCAUGU
5,B5,0.0136 KA relative to UGCAUGU
6,B6,0.0184 KA relative to UGCAUGU
7,B7,0.0168 KA relative to UGCAUGU
8,B8,0.0143 KA relative to UGCAUGU
9,B9,0.0415 KA relative to UGCAUGU
10,B10,0.0201 KA relative to UGCAUGU
11,B11,0.0251 KA relative to UGCAUGU
12,B12,0.0324 KA relative to UGCAUGU
13,B13,0.0302 KA relative to UGCAUGU
14,B14,0.0236 KA relative to UGCAUGU
15,B15,0.0332 KA relative to UGCAUGU
16,B16,0.0295 KA relative to UGCAUGU
17,B17,0.0526 KA relative to UGCAUGU
18,B18,0.0289 KA relative to UGCAUGU
19,B19,0.0109 KA relative to UGCAUGU
20,B20,0.00693 KA relative to UGCAUGU

# Source: article PMC9911399, “Two distinct binding modes provide the RNA-binding protein RbFox with extraordinary sequence specificity”
